Results filed as inconclusive are left out. Active and inactive are the calls of the source. Unless noted, calls come from the whole dose curve; as a rule, active = well fitted curve in the direction sought with a large enough effect in the repeat runs; inconclusive = weak or mixed curves; inactive = no such curve, though single readings can be large; an effect the other way counts as inactive or inconclusive.
What was measured:
[1] = qHTS assay for small molecules that induce genotoxicity in human embryonic kidney cells expressing luciferase-tagged ATAD5 - cell viability (AID 651634; calls by dose curve; note: nearly all actives have a fitted effect of over 25% in size; note: potency is the fitted concentration of half-maximal effect)
Method in brief: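 HEK293T cells expressing luciferase-tagged ATAD5 were exposed to compound or DMSO for 15.5 hr at 37C, 5% CO2. Viability was then read as live-cell protease activity by CellTiter-Fluor fluorescence after 30 min at 37C.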

[2] = qHTS assay to test for compound auto fluorescence at 535 nm (green) in HepG2 cells (AID 720675); note: potency is the fitted concentration of half-maximal effect
[3] = qHTS assay to test for compound auto fluorescence at 590 nm (red) in HEK293 cells (AID 720679)
Method in brief: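 Using HEK293 cells at 2,000 per well, the screen added 23 nL of each compound after cell attachment and incubated overnight (37C, 5% CO2). The plate reader then captured red-label fluorescence, Ex/Em 540/590nm.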

[4] = qHTS assay to test for compound auto fluorescence at 535 nm (green) in HEK293 cells (AID 720680); note: potency is the fitted concentration of half-maximal effect
[5] = qHTS assay to test for compound auto fluorescence at 460 nm (blue) in HEK293 cell free culture (AID 720681); note: potency is the fitted concentration of half-maximal effect
Method in brief: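 Test compounds were pinned into cell-free culture medium (DMEM with 10% FBS) and fluorescence was read directly at Ex/Em 405/460 nm. Signals were expressed as fluorescence equivalents of triamterene, with DMSO vehicle as control.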

[6] = qHTS assay to test for compound auto fluorescence at 535 nm (green) in HEK293 cell free culture (AID 720682); note: potency is the fitted concentration of half-maximal effect
Method in brief: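 Using fluorescein as calibrant, autofluorescence was quantified at 485/535 nm in cell-free DMEM containing 10% FBS after pintool addition of compound or vehicle.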

[7] = qHTS assay to test for compound auto fluorescence at 590 nm (red) in HepG2 cell free culture (AID 720684)
Method in brief: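 Red fluorescence (540 nm excitation, 590 nm emission) was measured after compound transfer into cell-free MEM supplemented with 10% FBS. Values are equivalencies against Rose Bengal sodium.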

[8] = qHTS assay to test for compound auto fluorescence at 460 nm (blue) in HepG2 cell free culture (AID 720685); note: potency is the fitted concentration of half-maximal effect
Method in brief: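 Compound (23 nL) or DMSO pinned into cell-free MEM with 10% FBS; blue fluorescence read at 405/460 nm excitation/emission, expressed as auto-fluorescence equivalency to triamterene.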

[9] = qHTS assay to test for compound auto fluorescence at 535 nm (green) in HepG2 cell free culture (AID 720686); note: potency is the fitted concentration of half-maximal effect
[10] = qHTS assay to test for compound auto fluorescence at 460 nm (blue) in HepG2 cells (AID 720687); note: potency is the fitted concentration of half-maximal effect
Method in brief: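 Cells (2,000/well in MEM with 10% FBS) attached overnight at 37 C, then were exposed to compound or DMSO for 1 hr at 37 C, 5% CO2. Fluorescence read at Ex/Em 405/460 nm, expressed as triamterene-equivalent signal.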

[11] = qHTS assay for identifying genotoxic compounds that show differential cytotoxicity against isogenic chicken DT40 cell lines with known DNA damage response pathways - Rad54/Ku70 mutant cell line (AID 743015); note: nearly all actives have a fitted effect of over 60% in size; note: potency is the fitted concentration of half-maximal effect
[12] = qHTS assay to identify small molecule antagonists of the thyroid receptor (TR) signaling pathway - cell viability counter screen (AID 743064); note: nearly all actives have a fitted effect of over 50% in size; note: potency is the fitted concentration of half-maximal effect
Method in brief: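 Counter screen for cytotoxicity: compound plus T3 (1 nM final) on GH3.TRE-Luc cells, 23.5 h at 37 °C, then fluorescence viability readout with CellTiter-Fluor.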

[13] = qHTS assay to identify small molecule antagonists of the thyroid receptor (TR) signaling pathway (AID 743065); note: nearly all actives have a fitted effect of over 55% in size; note: potency is the fitted concentration of half-maximal effect
Method in brief: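 GH3.TRE-Luc rat pituitary cells carrying two TR response elements driving luciferase were plated for 4 h, given compound plus 1 nM T3 (final), and incubated 23.5 h at 37 C. ONE-Glo luminescence measured reporter inhibition; CellTiter-Fluor fluorescence tracked cytotoxicity.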

[14] = qHTS assay to identify small molecule antagonists of the estrogen receptor alpha (ER-alpha) signaling pathway - cell viability counter screen (AID 743074; calls by dose curve;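 note: HEK293 cells carrying ER-alpha-UAS-bla reporter stimulated with 17beta-estradiol; nearly all actives have a fitted effect of over 45% in size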; note: potency is the fitted concentration of half-maximal effect)
[15] = biological target: Aromatase (Homo sapiens) (UniProt P11511); test: qHTS assay to identify aromatase inhibitors (AID 743083); note: nearly all actives have a fitted effect of over 55% in size; note: potency is the fitted concentration of half-maximal effect
Aromatase (Homo sapiens), sequence (P11511 whole entry, looked up): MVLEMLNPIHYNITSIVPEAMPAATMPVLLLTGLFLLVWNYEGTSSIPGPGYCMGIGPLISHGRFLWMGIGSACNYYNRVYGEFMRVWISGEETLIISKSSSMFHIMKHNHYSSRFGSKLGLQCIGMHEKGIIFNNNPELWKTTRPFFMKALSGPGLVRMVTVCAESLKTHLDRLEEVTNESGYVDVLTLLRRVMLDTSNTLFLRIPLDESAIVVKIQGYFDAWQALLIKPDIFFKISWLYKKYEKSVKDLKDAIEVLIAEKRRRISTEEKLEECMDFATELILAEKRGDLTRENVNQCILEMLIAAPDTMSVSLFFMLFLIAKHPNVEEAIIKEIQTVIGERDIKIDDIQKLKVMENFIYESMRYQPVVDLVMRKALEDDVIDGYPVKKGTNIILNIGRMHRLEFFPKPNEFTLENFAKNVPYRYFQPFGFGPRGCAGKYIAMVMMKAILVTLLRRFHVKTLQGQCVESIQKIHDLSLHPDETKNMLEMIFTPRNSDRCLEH

[16] = qHTS assay to identify aromatase inhibitors - cell viability counter screen (AID 743084);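 note: cells stimulated with testosterone during compound exposure; nearly all actives have a fitted effect of over 55% in size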; note: potency is the fitted concentration of half-maximal effect
[17] = qHTS assay to identify small molecule that activate the aryl hydrocarbon receptor (AhR) signaling pathway - cell viability counter screen (AID 743086); note: nearly all actives have a fitted effect of over 45% in size; note: potency is the fitted concentration of half-maximal effect
Method in brief: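 HepG2-AhR-luc (HG2L7.5c1) cells, 4000/well, were preincubated 5 h at 37C, exposed to compound in qHTS format for 24 hr at 37C, then given CellTiter-Fluor for 30 min; viability was read as fluorescence in the reporter wells.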

[18] = qHTS assay for small molecules that induce genotoxicity in human embryonic kidney cells expressing luciferase-tagged ATAD5 (AID 651632); note: nearly all actives have a fitted effect of over 15% in size; note: potency is the fitted concentration of half-maximal effect
Method in brief: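 HEK293T cells carrying a luciferase reporter tagged to ATAD5 were exposed to compound or DMSO vehicle for 16 hr at 37C, 5% CO2. Amplite was added, and after 30 min at room temperature luciferase activity was read as a marker of ATAD5 induction.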

[19] = tested on: thyroid hormone receptor (rat, GH3 cells); test: qHTS assay to identify small molecule agonists of the thyroid receptor (TR) signaling pathway (AID 743066; calls by dose curve)
[20] = biological target: Aryl hydrocarbon receptor (Homo sapiens) (UniProt P35869); test: qHTS assay to identify small molecule that activate the aryl hydrocarbon receptor (AhR) signaling pathway (AID 743085); note: nearly all actives have a fitted effect of over 15% in size; note: potency is the fitted concentration of half-maximal effect
Aryl hydrocarbon receptor (Homo sapiens), sequence (P35869 whole entry, looked up): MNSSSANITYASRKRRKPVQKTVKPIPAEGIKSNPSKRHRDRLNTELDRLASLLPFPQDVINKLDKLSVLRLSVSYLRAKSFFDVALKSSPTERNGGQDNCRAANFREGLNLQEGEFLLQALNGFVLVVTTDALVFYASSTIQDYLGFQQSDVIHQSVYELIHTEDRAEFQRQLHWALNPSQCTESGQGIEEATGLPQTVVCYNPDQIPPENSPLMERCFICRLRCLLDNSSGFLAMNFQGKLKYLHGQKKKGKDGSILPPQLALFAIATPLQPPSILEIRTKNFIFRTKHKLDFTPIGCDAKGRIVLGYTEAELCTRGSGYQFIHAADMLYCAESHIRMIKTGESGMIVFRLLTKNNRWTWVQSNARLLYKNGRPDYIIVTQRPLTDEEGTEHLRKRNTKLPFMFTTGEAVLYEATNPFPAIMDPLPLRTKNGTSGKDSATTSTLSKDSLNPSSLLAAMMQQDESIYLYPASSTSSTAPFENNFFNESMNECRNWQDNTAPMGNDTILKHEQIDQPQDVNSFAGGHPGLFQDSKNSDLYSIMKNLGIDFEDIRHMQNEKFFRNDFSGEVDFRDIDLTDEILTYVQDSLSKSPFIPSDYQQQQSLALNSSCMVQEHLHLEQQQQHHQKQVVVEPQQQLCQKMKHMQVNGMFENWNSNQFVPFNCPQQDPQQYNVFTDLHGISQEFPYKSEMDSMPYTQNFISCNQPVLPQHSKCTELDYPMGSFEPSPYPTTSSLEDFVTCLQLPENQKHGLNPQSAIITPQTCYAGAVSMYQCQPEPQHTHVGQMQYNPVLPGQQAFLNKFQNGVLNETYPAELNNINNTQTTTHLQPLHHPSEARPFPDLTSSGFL
Method in brief: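 Measured in HG2L7.5c1 cells: CellTiter-Fluor signal (30 min incubation, 37C) for viability, then luciferase luminescence (30 min, room temperature). Compound contact time was 24 h at 37C, following a 5 h pre-incubation.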

Measured: Potency
Tags give direction and shape of the fitted curve or compound fluorescence and quenching.

[H+].[H+].[Hg+2].[O-]B([O-])[O-].[c-]1ccccc1
active: [1] 9.44 µM | [11] 0.335 µM | [12] 1.06 µM | [13] 0.596 µM | [14] 6.01 µM | [15] 7.5 µM | [16] 10.6 µM | [17] 21.1 µM
not listed: [18] | [19] | [20]
inactive: all other assays above

CN[C@]1(c2ccccc2Cl)CCCCC1=O
not listed: [14]
inactive: all other assays above

Cc1nnc2n1-c1ccc(Cl)cc1C(c1ccccc1)=NC2
active: [18] 13.3 µM | [13] 26.6 µM
not listed: [11] | [12]
inactive: all other assays above

CC(N)Cc1ccc2c(c1)OCO2 (stereo not drawn)
not listed: [4]
inactive: all other assays above

C=CCC1([C@@H](C)CCC)C(=O)NC(=O)NC1=O
not listed: [11]
inactive: all other assays above

O=c1ccc2cc(O[C@@H]3O[C@H](CO)[C@@H](O)[C@H](O)[C@H]3O)c(O)cc2o1
active: [5] 8.91 µM | [8] 8.91 µM [fluorescent] | [10] 10 µM [fluorescent]
not listed: [1] | [12] | [16] | [17]
inactive: all other assays above

CC(=O)[C@@]1(O)CC[C@H]2[C@@H]3CCC4=CC(=O)CC[C@]4(C)C3(F)[C@@H](O)C[C@@]21C (stereo partly drawn)
inactive: all assays above

C#CCN1CC(=O)N(COC(=O)C2C(C=C(C)C)C2(C)C)C1=O (stereo not drawn)
inactive: all assays above

N#CC(C#N)=Cc1cc(O)c(O)c(O)c1
active: [1] 29.8 µM | [11] 21.1 µM | [12] 26.6 µM | [16] 26.6 µM | [17] 13.3 µM
not listed: [2] | [9] | [13] | [15] | [20]
inactive: all other assays above

CC[C@H]1[C@@H]2C[C@H]3[C@@H]4N(C)c5ccccc5[C@]45C[C@@H](C2[C@H]5O)N3[C@@H]1O (stereo partly drawn)
not listed: [4]
inactive: all other assays above

CNC1(c2ccccc2Cl)CCCCC1=O (stereo not drawn)
inactive: all assays above

O=C1OC2(c3cc(Br)c(O)cc3Oc3c2cc(Br)c(O)[c]3[Hg])c2ccccc21 (stereo not drawn)
active: [2] 10 µM | [4] 10 µM [fluorescent] | [6] 10 µM [fluorescent] | [9] 10 µM [fluorescent] | [11] 10.1 µM
not listed: [3] | [7] | [13] | [19]
inactive: all other assays above

C[C@@H]1[C@@H]2Cc3ccc(O)cc3[C@@]1(C)CCN2CC1CC1
inactive: all assays above

C[N+](C)(C)CCCCCCCCCC[N+](C)(C)C
inactive: [15] | [20]

COc1ccc(C)cc1N
inactive: [15] | [20]

CN1[C@@H]2CC[C@H]1CC(OC(=O)C(CO)c1ccccc1)C2 (stereo partly drawn)
inactive: [15]

Cc1nnc2n1-c1sc(Br)cc1C(c1ccccc1Cl)=NC2
active: [18] 23.7 µM | [11] 26.6 µM | [12] 21.1 µM | [13] 26.6 µM
not listed: [4]
inactive: all other assays above

Cc1c(N)cccc1N
active: [20] 27.9 µM
inactive: [15]

Clc1ccc(Cl)c(Cl)c1Cl
inactive: [15] | [20]

O.O.O.O=C([O-])C(O)C(O)C(=O)[O-].O=C([O-])C(O)C(O)C(=O)[O-].[K+].[K+].[Sb].[Sb] (stereo not drawn)
active: [11] 11.9 µM | [12] 29.8 µM
not listed: [1] | [13] | [15] | [19]
inactive: all other assays above

O=C(Cl)c1cccc(C(=O)Cl)c1
inactive: [15] | [20]

[S]=[Sb](=[S])[S][Sb](=[S])=[S]
inactive: all assays above

CCOC(=O)C1(c2ccccc2)CCCN(C)CC1 (stereo not drawn)
inactive: all assays above

C=CCOc1c(Br)cc(C(C)(C)c2cc(Br)c(OCC=C)c(Br)c2)cc1Br
inactive: [20]

CCN(CC)/[N+]([O-])=N/O
not listed: [1] | [4] | [11] | [18]
inactive: all other assays above

COc1cc([C@@H]2c3cc4c(cc3[C@H](O)[C@H]3COC(=O)[C@H]23)OCO4)cc(OC)c1OC
inactive: [15]

CCNCC(O)c1cccc(O)c1 (stereo not drawn)
inactive: all assays above

Cc1ccc(C)cc1
inactive: [15]

CN[C@@]1(c2ccccc2Cl)CCCCC1=O
inactive: all assays above

CC1(C)C(C=C(Cl)Cl)C1C(=O)OCc1cccc(Oc2ccccc2)c1 (stereo not drawn)
inactive: [15] | [20]

Clc1cc(Cl)c(Cl)cc1Cl
inactive: [15] | [20]

COc1cc(C[C@H](C)N)c(OC)cc1C
not listed: [13] | [20]
inactive: all other assays above

CN1CC[C@@]23CCCC[C@@H]2[C@@H]1Cc1ccc(O)cc13
not listed: [13] | [19]
inactive: all other assays above

O=P1(N(CCCl)CCCl)NC(OO)CCO1 (stereo not drawn)
inactive: all assays above

CC(=O)OC(C)=O
inactive: [20]

CC(=O)OC1CN2CCC1CC2 (stereo not drawn)
inactive: all assays above

C[C@@H](N)C(=O)c1ccccc1
not listed: [4] | [14] | [20]
inactive: all other assays above

COc1cc2c(cc1OC)[C@@H]1CC(=O)[C@@H](CC(C)C)CN1CC2
inactive: [15] | [20]

From PubChem BioAssay (Tox21)
